Our source for the Potency, activity, negative = inhibition and activity change, negative = inhibition values is PubChem BioAssay (Tox21).

Assay [1] has as its target Acetylcholinesterase (Homo sapiens) (UniProt P22303). Briefly: Acetylcholinesterase (AChE) small molecule antagonists: colormetric cell-based qHTS assay (AID 1347395). Note: nearly all actives have a fitted effect of over 30% in size. Note: potency is the fitted concentration of half-maximal effect. In short, it runs like this: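 Colorimetric read-out: DTNB detects thiocholine released when cellular AChE in SH-SY5Y cells hydrolyses acetylthiocholine. Cells attached overnight, received compound for 30 min at 37 C, then substrate mix for 90 min at 37 C.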
Background: In qHTS, concentration-response curves come from the screen itself.

Assay [2] shares this target. As to the kind of experiment: Acetylcholinesterase (AChE) small molecule antagonists: enzyme-based qHTS assay (AID 1347397). Note: nearly all actives have a fitted effect of over 55% in size. The following applies: Potency: AChE enzyme activity inhibition; outcome: AChE enzyme activity inhibition. The gist of the method: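 Recombinant human AChE, dispensed at 50 mU/mL, was preincubated with Tox21 10K compounds or DMSO vehicle for 30 min at room temperature. DTNB plus acetylthiocholine was then added, and thiocholine was measured colorimetrically after a further 10 min.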

For assay [3] the target is unchanged. Briefly: Acetylcholinesterase (AChE) small molecule antagonists: fluorescence cell-based qHTS assay (AID 1347398). Note: nearly all actives have a fitted effect of over 50% in size. Note: potency is the fitted concentration of half-maximal effect. The following applies: Potency: AChE activity; outcome: AChE activity. The gist of the method: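 Human SH-SY5Y cells were plated overnight at 37 C, exposed to compound for 30 min at 37 C, 5% CO2, then given acetylthiocholine plus Thiolite Green for 40 min at room temperature; thiocholine fluorescence (Ex/Em 490/520 nm) reports endogenous AChE activity.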

Assay [4] shares this target. As to the kind of experiment: Acetylcholinesterase (AChE) small molecule antagonists: enzyme-based qHTS assay with human liver microsomes (AID 1347399). Note: nearly all actives have a fitted effect of over 60% in size. Particulars: Potency: qHTS inhibition; outcome: qHTS inhibition. In short, it runs like this: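 Recombinant human AChE (50 mU/mL in the enzyme mix) and human liver microsomes (0.25 mg/mL final) were preincubated with compound and NADPH (0.25 mg/mL final) for 30 min at 37 C. Acetylthiocholine/DTNB was then added; thiocholine was read colorimetrically after 10 min at room temperature.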

Unmarked numbers belong to inactive results. Results filed as inconclusive are left out. Calls of active or inactive are those of the source. Calls come from the whole dose curve.
% is set by controls: 0 for no effect and ±100 for the full control effect.

Acetylcholinesterase (Homo sapiens), sequence (P22303 whole entry, looked up): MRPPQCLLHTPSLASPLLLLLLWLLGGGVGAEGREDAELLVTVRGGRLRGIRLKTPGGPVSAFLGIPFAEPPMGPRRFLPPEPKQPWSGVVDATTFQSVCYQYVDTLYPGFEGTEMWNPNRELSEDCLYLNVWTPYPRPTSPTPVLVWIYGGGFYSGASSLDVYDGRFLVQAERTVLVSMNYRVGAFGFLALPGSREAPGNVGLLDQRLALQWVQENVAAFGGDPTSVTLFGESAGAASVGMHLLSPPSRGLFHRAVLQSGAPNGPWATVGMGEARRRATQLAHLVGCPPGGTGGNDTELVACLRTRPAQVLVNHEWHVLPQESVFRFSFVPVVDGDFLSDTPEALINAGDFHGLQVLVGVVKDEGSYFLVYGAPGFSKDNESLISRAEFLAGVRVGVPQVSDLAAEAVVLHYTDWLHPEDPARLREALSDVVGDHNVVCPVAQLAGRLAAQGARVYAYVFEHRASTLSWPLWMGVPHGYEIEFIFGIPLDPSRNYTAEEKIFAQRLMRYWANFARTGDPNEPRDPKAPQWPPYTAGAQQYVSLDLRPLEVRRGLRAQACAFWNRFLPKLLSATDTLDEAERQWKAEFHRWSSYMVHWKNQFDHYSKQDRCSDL

As for `NS(=O)(=O)c1cc(C(=O)O)cc(N2CCCC2)c1Oc1ccccc1`, the Potency entry in assay [1], in assay [2], in assay [3] and in assay [4] was “inactive” in each case.

Regarding `CC1CC(C)C(=O)C1=O` (stereo not given), the Potency entry in assay [1], in assay [2], in assay [3] and in assay [4] was “inactive” in each case.

Regarding `C[N+](C)(C)CC(O)CCl` (stereo not given), the Potency entry in assay [1], in assay [2], in assay [3] and in assay [4] was “inactive” throughout.

For `IC(I)I`, the Potency entry in assay [1], in assay [2], in assay [3] and in assay [4] was “inactive” in each case.

With `NCCN1CCNCC1`, the Potency result in assay [1], in assay [2], in assay [3] and in assay [4] was “inactive” in each case.

With `CCCCCCCCC/C=C/CC1CC(=O)OC1=O` (stereo not given), the Potency entry in assay [1], in assay [2], in assay [3] and in assay [4] was “inactive” each time.

For `O=C1CCCCCCCCCCC1`, the Potency result in assay [1], in assay [2], in assay [3] and in assay [4] was “inactive” in each case.

Regarding `CC(=O)Nc1nnc(S(N)(=O)=O)s1`, the Potency result in assay [1], in assay [2], in assay [3] and in assay [4] was “inactive” in each case.

On to `Nc1nc(F)nc2c1ncn2[C@@H]1O[C@H](CO)[C@@H](O)[C@@H]1O`, for which the Potency entry in assay [1], in assay [2], in assay [3] and in assay [4] was “inactive” each time.

In the case of `CC(C)CCOC(=O)c1ccccc1`, the Potency result in assay [1], in assay [2], in assay [3] and in assay [4] was “inactive” throughout.

As for `CCCCCCC(CO)CCCC` (stereo not given), the Potency entry in assay [1], in assay [2], in assay [3] and in assay [4] was “inactive” throughout.

As to `CCCCOC(=O)[C@H](C)O`, the Potency result in assay [1], in assay [2], in assay [3] and in assay [4] was “inactive” in each case.

Consider `Cc1oc(=O)oc1CN1CCN(c2cc3c(cc2F)c(=O)c(C(=O)O)c2n3C(C)S2)CC1` (stereo not given), for which the Potency entry in assay [1], in assay [2], in assay [3] and in assay [4] was “inactive” throughout.

For `CCOC(=O)/C=C/C(=O)O`, the Potency result in assay [1], in assay [2], in assay [3] and in assay [4] was “inactive” throughout.

With `OCCO`, the Potency entry in assay [1], in assay [2], in assay [3] and in assay [4] was “inactive” throughout.

In the case of `NC(=O)Cn1c(=O)cc(CCN2CCN(c3nccc4sccc34)CC2)c2ccc(F)cc21`, the Potency in assay [1] and in assay [3] was 35.6 µM (active) in each case. Moreover, the Potency result in assay [2] and in assay [4] was “inactive” throughout.

On to `CC(=O)O[C@H]1CC[C@@]2(C)C(=CC[C@@H]3[C@@H]2CC[C@]2(C)C(C(C)=O)=CC[C@@H]32)C1`, for which the Potency entry in assay [1], in assay [2], in assay [3] and in assay [4] was “inactive” each time.

For `CCc1cccc(CC)c1`, the Potency entry in assay [1], in assay [2], in assay [3] and in assay [4] was “inactive” in each case.

In the case of `CCOC(=O)c1cccnc1`, the Potency result in assay [1], in assay [2], in assay [3] and in assay [4] was “inactive” each time.

In the case of `S=C(NC1CCCCC1)NC1CCCCC1`, the Potency entry in assay [1], in assay [2], in assay [3] and in assay [4] was “inactive” throughout.

As to `O=C(O)CCC(=O)OC[C@@H](NC(=O)C(Cl)Cl)[C@H](O)c1ccc([N+](=O)[O-])cc1`, the Potency entry in assay [1], in assay [2], in assay [3] and in assay [4] was “inactive” each time.

On to `O=Cc1cc2ccccc2o1`, for which the Potency entry in assay [1], in assay [2], in assay [3] and in assay [4] was “inactive” in each case.

Turning to `Cc1cccc2cccnc12`, the Potency entry in assay [1], in assay [2], in assay [3] and in assay [4] was “inactive” each time.

Turning to `C[C@]12C[C@H](O)[C@H]3[C@@H](CCC4=CC(=O)CC[C@@]43C)[C@@H]1CC[C@@H]2C(=O)CO`, the Potency result in assay [1], in assay [2], in assay [3] and in assay [4] was “inactive” throughout.

For the molecule `O=S(=O)(O)c1cc(O)c(O)c(S(=O)(=O)O)c1`, the Potency entry in assay [1], in assay [2], in assay [3] and in assay [4] was “inactive” in each case.

As for `CCOC(=O)c1ccc(C)cc1`, the Potency result in assay [1], in assay [2], in assay [3] and in assay [4] was “inactive” each time.

Turning to `CCc1ccc(C(c2ccc(CC)cc2)C(Cl)Cl)cc1`, the Potency entry in assay [1], in assay [2], in assay [3] and in assay [4] was “inactive” in each case.

As to `CCCCC(CC)COC(=O)c1ccccc1` (stereo not given), the Potency entry in assay [1], in assay [2], in assay [3] and in assay [4] was “inactive” each time.

Regarding `Cc1cc(O)c2c(c1)C(=O)c1cccc(O)c1C2=O`, the Potency result in assay [1], in assay [2], in assay [3] and in assay [4] was “inactive” each time.

For `CCN1CCN(c2cc(-c3ccc(F)cc3)c3c(n2)CCCCCC3)CC1`, the activity, negative = inhibition in assay [1] is 2.78% [at 23.6 µM]. Further, the results for the activity change, negative = inhibition in assay [2], in assay [3] and in assay [4] were 1.01% [at 23.6 µM], 7.25% [at 23.8 µM] and -1.12% [at 23.6 µM], respectively.
